Source: PubChem
Pf growth 96h – Primary qHTS for delayed death inhibitors of the malarial parasite plastid, 96 hour incubation; Potency, µM (series often up to 28.7 µM), without a hit: at the highest dose activity change, negative = inhibition, most hits filed as inhibitors; P. falciparum luciferase reporter growth, 96 h; 6.9% of 320,000 active; AID 504834, 2011; active means well fitted inhibition curve with a large enough effect; inconclusive means small, poorly fitted or top-dose-only effect, or another doubt; inactive means no such curve, though single readings can be large or run the other way; further: on the % scale 0 is the no-effect control and ±100 the full control effect
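P. falciparum expressing integrated firefly luciferase grown in erythrocytes (2% hematocrit, 0.05% parasitemia final) with compounds for 96 hours at 37 C, 5% CO2. Growth inhibition read as loss of luminescence after adding luciferase detection reagent.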
RE007 growth inh – qHTS Assay for Inhibitors of the HIV-1 protein Vpr; S. pombe RE007 Vpr strain, BacTiter-Glo ATP luminescence, 24 h; Potency, µM (top dose mostly 92.2 µM), without a hit: at the highest dose activity change, negative = less growth, usual class: inhibitors; 0.21% of 360,000 active; AID 651644, 2012; active means well fitted falling curve with a large enough effect; inconclusive means small, poorly fitted or top-dose-only effect; inactive means no such curve, though single readings can be large or run the other way; further: on the % scale 0 is the no-effect control and ±100 the full control effect; nearly all actives have a fitted effect of over 50% in size
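Fission yeast RE007 carrying one integrated HIV-1 vpr copy, seeded at OD 0.01 in PMG+AL medium with 23 nL pinned compound. Grown 24 h at 30 degrees; viability read by BacTiter-Glo luminescence after 5 min.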
Pf growth 48h – Primary qHTS for delayed death inhibitors of the malarial parasite plastid, 48 hour incubation | P. falciparum luciferase growth in erythrocytes, 48 h | Potency, µM (titrated, usually from 28.7 µM), for inactives: top-dose activity change, negative = inhibition, actives largely listed as inhibitors | 5.9% of 310,000 active | AID 504832, 2011; active means well fitted inhibition curve with a large enough effect; inconclusive means small, poorly fitted or top-dose-only effect, or another doubt; inactive means no such curve, though single readings can be large or run the other way; further: on the % scale 0 is the no-effect control and ±100 the full control effect
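Parasite viability was followed by luminescence of a genomically integrated firefly luciferase. Cultures held 0.1% parasitemia at 2% hematocrit (final), incubated under 5% CO2 at 37 C.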
NS1 inh – qHTS Assay for Inhibitors of Influenza NS1 Protein Function. AID 2326, 2010. Potency, µM (top dose mostly 46.1 µM), inactives show at the highest dose activity, positive = more growth. 0.4% of 270,000 active; further: actives are rising curves; nearly all actives have a fitted effect of over 50% in size
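A cell-based growth assay was used: compounds that relieve NS1-induced slow growth of budding yeast raise OD600. Assay medium was yeast nitrogen base with ammonium sulphate and -URA supplement, pH 6.0, with 2% galactose.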
SARS PLP yeast – qHTS of Yeast-based Assay for SARS-CoV PLP | Potency, µM (highest dose often 32.9 µM), for the others: at the highest dose activity, positive = growth rescue, usual class: activators | AID 485353, 2010 | 0.19% of 330,000 active | S. cerevisiae expressing SARS-CoV PLpro, growth rescue; further: 0% is about no effect; nearly all actives have a fitted effect of over 55% in size
* marks the source's active call; other numbers are inactive results; u = inconclusive; x = no result shown; [ ] = another dose, or the depositor's remark. Rows were chosen to be rich in hits. Some 9.5% of all compounds tested hit in one or more screens of this group. Unless noted, the call rests on the fitted dose curve. Potency means the concentration at half of the fitted maximal effect.

SMILES	Pf growth 96h	RE007 growth inh	Pf growth 48h	NS1 inh	SARS PLP yeast
CCc1cc(=O)oc2c(C)c(OC(C)C(=O)N3CC[C@@]4(O)CCCC[C@H]4C3)ccc12 (stereo partly specified)	11.7µM*	-0.7%	u	2.6%	4.4%
C=CCC1CCCCC1=C(C#N)c1ccccc1 (stereo unspecified)	x	-13.7%	x	x	x
CC1(O)C[C@]2(C)N(O)C3CCCC[C@@H]3N2O1 (stereo partly specified)	60.4%	0.8%	u	-8.8%	3.1%
COC(=O)[C@@]12C[C@@H](CC(=O)N3CCCC3)C(=O)N(Cc3ccco3)C1=CCC(C)(C)C2	x	10.3%	x	x	x
COC(=O)C1=C(c2ccccc2OCc2ccccc2)C[C@@H]2CC[C@H]1N2C(=O)NCCOc1ccccc1Cl	u	2.9%	5.22µM*	x	0.3%
CC(=O)Nc1ccccc1-c1nc2cc(C#N)c(C#N)cc2[nH]c1=O	106.1%	14.5%	x	5.3%	-1.1%
Cc1sc2nc(C3CC3)nc(N3CCN(C(=O)c4ccc(Cl)cc4)CC3)c2c1C	28.1%	-6.2%	u	-5.7%	-35.4%
CCOc1ccc(CCNC(=O)CCc2nnc3ccc(N4CCCCC4)nn23)cc1OCC	5.22µM*	-3.8%	u	2.1%	-1.2%
Cc1oc2c(C)c3oc(=O)c(CCC(=O)N4C[C@H]5C[C@@H](C4)c4cccc(=O)n4C5)c(C)c3cc2c1C	11.7µM*	-5.5%	u	-18.0%	6.0%
CC(=O)Nc1nnc(SCC(=O)Nc2nc(C)cs2)s1	-2.6%	1.4%	1.9%	7.8%	-10.9%
Cc1ccc(Cl)cc1N1CCN(C(=O)CN(C2CCCCC2)S(C)(=O)=O)CC1	10.4µM*	1.0%	u	6.0%	-33.9%
Cc1ccc(C)c(N2CCN(C(=O)CCC(=O)N3CCOc4ccc(Cl)cc43)CC2)c1	4.15µM*	6.0%	u	-16.7%	-24.1%
CC(C)(C)OC(=O)NCCCCCNC(=O)c1[nH]cnc1C(=O)Nc1ccc(Cl)cc1	u	1.9%	10.4µM*	x	-3.7%
COc1ccc2c(c1OC)C(=O)OC2CC(=O)O (stereo unspecified)	x	22.2%	25.6%	10.4%	-0.4%
COc1cccc(OCC(O)CN2CCC(CN3C(=O)c4cccc5cccc(c45)C3=O)CC2)c1 (stereo unspecified)	u	2.1%	u	x	1.8%
CCOc1ccccc1NC(=O)CSc1nnc(Cc2cccn2C)n1-c1ccc(F)cc1	-26.3%	-1.8%	5.86µM*	-30.5%	-9.2%
COc1ccc(/C=N/NC(=O)c2ccc(N)cc2)cc1Cn1cc([N+](=O)[O-])cn1	11.7µM*	17.6%	6.8%	x	1.3%
Cc1ccc(NC(=O)ON=C2CCCC2)cc1	19.9%	-8.4%	4.65µM*	-30.9%	x
COc1ccc(NC(=O)C(=O)N/N=C/c2cccnc2)c(OC)c1	u	-14.8%	-12.5%	5.8%	3.2%
S=C(NCC1CCCO1)NC1CCCCC1 (stereo unspecified)	2.4%	7.0%	19.3%	-40.6%	0.5%
Cc1cc(C)n2nc(SCC(=O)N3CCOCC3)nc2n1	-5.9%	-6.8%	30.6%	x	-2.2%
O=C(NC(=S)Nc1cccc(NC(=S)NC(=O)c2ccco2)n1)c1ccco1	1.31µM*	6.4%	-10.2%	5.5%	-0.3%
Cc1ccc([N+](=O)[O-])cc1S(=O)(=O)NCCc1c(C)[nH]c2c(C)cccc12	9.28µM*	-5.0%	10.4%	8.3%	13.8%
Cn1c(O)c(C2=NNC(c3ccc(Cl)cc3)C2)c(=O)n(C)c1=O (stereo unspecified)	u	18.6%	13.1µM*	3.8%	0.3%
CCN(CC)S(=O)(=O)c1ccc(/C=C/C(=O)N(c2ccccn2)C2CCCCC2)cc1	4.65µM*	3.5%	-5.0%	x	2.7%
SMILES	Pf growth 96h	RE007 growth inh	Pf growth 48h	NS1 inh	SARS PLP yeast
O=C(O)C1CCCCN1c1ccccc1[N+](=O)[O-] (stereo unspecified)	x	13.0%[18.4 µM]	x	x	x
COC(=O)c1ccccc1NC(=O)c1ccc(COc2cc(C)cc(C)c2)o1	4.15µM*	-2.1%	u	3.1%	3.3%
COc1ccc(-n2c(N)c(C(=O)NCc3ccco3)c3nc4ccccc4nc32)cc1	u	0.2%	u	18.4%	4.6%
O=C(CNC(=S)N(Cc1ccccc1)Cc1cccs1)NCc1ccc(F)cc1	u	1.5%	u	x	-5.7%
NC(=S)c1ccc[n+]([C@@H]2O[C@@H](COP(=O)([O-])OP(=O)(O)OC[C@H]3O[C@@H](n4cnc5c(N)ncnc54)[C@H](OP(=O)(O)O)[C@H]3O)C(O)C2O)c1 (stereo partly specified)	x	x	x	-15.6%	x
COc1ccc(CCNc2oc(COc3ccccc3F)nc2C#N)cc1OC	157.3%	24.2%	u	-132.6%	-14.3%
C=C(C)c1ccccc1 (tested in a mixture with another compound)	x	x	x	-3.1%	x
COc1cccc(C(=O)N2CCN(Cc3ccccc3C(F)(F)F)CC2)c1	1.47µM*	0.1%	-1.4%	-33.5%	-11.1%
CCNc1nc(NCC)n2c(SC(C(=O)Nc3cc(Cl)cc(Cl)c3)c3ccccc3)nnc2n1 (stereo unspecified)	10.4µM*	2.3%	11.7%	14.3%	3.2%
Oc1ccccc1/C=N/Nc1cc(N2CCCC2)nc(N2CCCC2)n1	173.1%	-21.3%	2.08µM*	-25.4%	-10.0%
CCCCCC(=O)Nc1ccc(C2C(=O)c3ccccc3C2=O)cc1	u	5.6%	13.1µM*	8.6%	2.7%
O=C(CN1C(=O)C2(OCCCO2)c2ccccc21)NCc1ccccc1	70.5%	-17.7%	-2.8%	-1.9%	6.6%
O=C(Cc1ccc(S(=O)(=O)N2CCOCC2)s1)Nc1cc(C(F)(F)F)ccc1N1CCCC1	u	2.5%	11.7µM*	x	0.1%
Cc1ccc(/C=C2/NC(=O)N(Cc3ccccc3F)C2=O)s1	u	2.9%	25.0%	x	-1.7%
COc1ccccc1-c1nn(-c2ccccc2)cc1C(=O)N1CCN(C(=O)c2ccco2)CC1	-28.5%	-6.5%	u	x	1.2%
Cc1cc2[nH]c(=O)c(=O)[nH]c2cc1S(=O)(=O)Nc1cccc(Cl)c1	16.9%	8.5%	-11.3%	-2.9%	5.3%
COC(=O)c1ccc2c(=O)n(CCN3CCOCC3)c(SCC(=O)C(C)(C)C)nc2c1	13.1µM*	2.4%	u	10.7%	1.6%
CCOC(=O)C(C#N)=C1CCN(Cc2ccccc2)CC1	7.38µM*	x	x	2.7%	2.5%
COc1ccc(S(=O)(=O)N2CCN(Cc3cccc(OC)c3)CC2)cc1	u	-8.4%	14.9%	-14.8%	-1.0%
CCC1(C)N=C(c2ccc3c(c2)OCO3)CC(c2ccccc2O)N1 (stereo unspecified)	x	-1.2%	4.65µM*	-5.1%	-26.4%
Cc1ccc(CN2C(=O)/C(=C\c3ccc(C(=O)NCc4cccnc4)cc3)Oc3ccccc32)cc1	1.65µM*	x	u	6.6%	14.0%
COc1cccc(NC(=O)c2cccc(Cl)c2)c1	163.1%	u	94.1%	x	4.6%
COc1ccc(-n2cc(CN[C@H]3CCCCNC3=O)c(-c3cccc(F)c3)n2)cc1	u	3.2%	u	-2.3%	-0.6%
COCCN(C(=O)c1ccc(C)o1)c1c(N)n(CC(C)C)c(=O)[nH]c1=O	-22.2%	-5.2%	-23.8%	x	-3.9%
